Consider 36 compounds from PubChem BioAssay (EPA / NIEHS).

SMILES strings stand for the structures. Activity calls are given as the source filed them. How the source made its calls: active means hit-call score of the fitted dose curve at least 0.9, where 1 is the maximum; inconclusive means response in the unintended direction; inactive means score below 0.9.

Peroxisome proliferator-activated receptor gamma (Homo sapiens), sequence (P37231 whole entry, looked up, the tested form may be a part): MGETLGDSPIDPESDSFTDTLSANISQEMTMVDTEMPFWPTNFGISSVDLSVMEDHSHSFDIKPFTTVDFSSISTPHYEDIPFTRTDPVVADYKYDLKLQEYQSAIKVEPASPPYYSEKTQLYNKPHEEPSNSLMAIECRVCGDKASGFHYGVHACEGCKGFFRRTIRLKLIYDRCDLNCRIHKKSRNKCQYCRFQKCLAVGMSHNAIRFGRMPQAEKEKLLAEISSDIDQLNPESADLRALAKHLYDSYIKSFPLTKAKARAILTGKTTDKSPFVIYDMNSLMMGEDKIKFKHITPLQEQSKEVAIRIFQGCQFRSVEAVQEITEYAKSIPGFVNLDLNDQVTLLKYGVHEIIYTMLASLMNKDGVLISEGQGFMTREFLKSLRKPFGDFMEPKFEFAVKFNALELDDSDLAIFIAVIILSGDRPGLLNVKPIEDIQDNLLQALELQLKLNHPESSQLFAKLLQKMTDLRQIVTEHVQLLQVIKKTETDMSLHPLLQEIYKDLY

The experiment addresses Peroxisome proliferator-activated receptor gamma (Homo sapiens) (UniProt P37231). Kind of experiment: OT_PPARg_PPARgSRC1_1440: Odyssey Thera (OT) 24-hour Protein-Complementation Assay for Peroxisome Proliferator-activated Receptor Gamma/ SRC-1 Co-activator (AID 2283388).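 Further: nuclear to cytoplasmic ratio of reconstituted Venus YFP fluorescence in fixed imaged cells.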 Put shortly: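 Readout: nuclear-to-cytoplasmic 488 nm fluorescence ratio, ≥350 cells per image, 8 images per well, after 24 h compound exposure of HEK293T expressing PPARg/SRC-1 split-YFP fusions. Activity fitted in positive direction against DMSO.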
For the compound `CS(=O)(=O)c1cc(C(F)(F)F)ccc1C(=O)c1cnoc1C1CC1`, the compound was called inactive. With `CCCCC(O)(Cn1cncn1)c1ccc(Cl)cc1Cl` (stereo unspecified), the outcome was inactive. The same measure for `CCNC(=O)NC(=O)C(C#N)=NOC`: “inactive”; for `CSC(=O)c1c(C(F)F)nc(C(F)(F)F)c(C(=O)SC)c1CC(C)C`: “inactive”; for `CO/N=C(/C1=NOCCO1)c1ccccc1Oc1ncnc(Oc2ccccc2Cl)c1F`: “inactive”. The same measure for `CC(C)N1C(=O)c2ccccc2NS1(=O)=O`: “inactive”. The same measure for `COc1cc(OC)nc(NC(=O)NS(=O)(=O)c2ncccc2OCC(F)(F)F)n1`: “inactive”; for `CC(C)=CC1C(C(=O)OCc2coc(Cc3ccccc3)c2)C1(C)C` (stereo unspecified): “inactive”; for `Nc1c(Cl)c(Cl)nc(C(=O)O)c1Cl`: “inactive”. For the compound `COC(=O)NS(=O)(=O)c1ccc(N)cc1`, the result was inactive.

With `CN=C=S`, the compound was called inactive. With `CC1(C)C(C(=O)OC(C#N)c2cccc(Oc3ccccc3)c2)C1(C)C` (stereo unspecified), the call was inactive. Consider `Cc1ccc(N=CN(C)C=Nc2ccc(C)cc2C)c(C)c1`, for which the compound was classed as inactive. Regarding `O=c1n(Cl)c(=O)n(Cl)c(=O)n1Cl`, the result was inactive. Turning to `Clc1cccc(C(Cl)(Cl)Cl)n1`, the compound was classed as inactive. For `Cc1cc(C)nc(Nc2ccccc2)n1`, the outcome was inactive. The result for `CC(C)C1(C)N=C(c2ncccc2C(=O)O)NC1=O` (stereo unspecified) reads “inactive”; that for `CS(=O)(=O)c1ccc(C(=O)C2C(=O)CCCC2=O)c([N+](=O)[O-])c1`, “inactive”; that for `Cn1c(-c2ccccc2)cc(-c2ccccc2)[n+]1C`, “inactive”. With `CC(C)N1C(=O)N(c2ccccc2)CSC1=NC(C)(C)C`, the result was inactive. The result for `COP(=O)(OC)O/C(C)=C/C(=O)N(C)C` reads “inactive”; that for `COCC(C)N(C(=O)CCl)c1c(C)csc1C` (stereo unspecified), “inactive”.

In the case of `OC(c1ccc(Cl)cc1)(c1ccc(Cl)cc1)C(Cl)(Cl)Cl`, the compound was classed as inactive. The same measure for `COC(=O)c1c(C(F)F)nc(C(F)(F)F)c(C2=NCCS2)c1CC(C)C`: “inactive”; for `CCOP(=O)(OCC)Oc1nc(Cl)c(Cl)cc1Cl`: “inactive”. The same measure for `O=P(O)(O)CCCl`: “inactive”; for `N#Cc1c[nH]cc1-c1cccc2c1OC(F)(F)O2`: “inactive”; for `COc1ccc(-c2ccccc2)cc1NNC(=O)OC(C)C`: “inactive”. The result for `Cc1cnc(C2=NC(C)(C(C)C)C(=O)N2)c(C(=O)O)c1` (stereo unspecified) reads “inactive”.

Take `CCOc1nc(F)cc2nc(S(=O)(=O)Nc3c(Cl)cccc3Cl)nn12`: the result was inactive. Turning to `CNC(=O)N(C)c1nnc(C(C)(C)C)s1`, the compound was classed as inactive. The result for `C=C(C)CN(CC)c1c([N+](=O)[O-])cc(C(F)(F)F)cc1[N+](=O)[O-]` reads “inactive”; that for `CCCCOCN(C(=O)CCl)c1c(CC)cccc1CC`, “inactive”. The same measure for `Nc1c(Cl)c(F)nc(OCC(=O)O)c1Cl`: “inactive”; for `O=C(O)c1c(Cl)ccc2cc(Cl)cnc12`: “inactive”; for `COC(=O)N(C(=O)N1CO[C@@]2(C(=O)OC)Cc3cc(Cl)ccc3C2=N1)c1ccc(OC(F)(F)F)cc1`: “inactive”.
